Results taken from PubChem BioAssay AID687031 (Broad Institute, 2013).
Screen size: about 1,400 compounds; about 50 (4%) were called active.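 How the source made its calls: active means fitted curve reaches 30% CPE protection at or below the top valid dose, with every test run called active; inconclusive means test runs disagree, some active and some not; inactive means every test run inactive, including effects in the wrong direction.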 Only a sample is shown. Potency and affinity values are given separately.

assay: Dengue virus 2 cytopathic effect protection, dose response, BHK-21 cells, ATP luminescence, cherry-pick (AID 687031); conditions: BHK-21 DENV2 CPE protection, 5 d; series mostly up to 19.5 µM

outcome, inactive:
COc1cccc(-c2ccc3c(c2)[C@H]2[C@H](CCN2S(=O)(=O)c2cn(C)cn2)[C@@H](CO)N3)c1, COc1cccc(NC(=O)N2[C@@H]3CNC[C@H]2C3c2ccc(-c3ccccc3)cc2)c1 (some centres not stated), Cc1ccccc1-c1ccc(C2[C@@H]3CN(C(=O)Cc4ccncc4)C[C@H]2N3)cc1 (some centres not stated), CS(=O)(=O)N1[C@@H]2CNC[C@H]1C2c1ccc(-c2ccccc2)cc1 (some centres not stated), C[C@@H]1CN([C@H](C)CO)C(=O)c2cccc(NC(=O)Nc3ccc4c(c3)OCO4)c2O[C@H]1CN(C)C(=O)Nc1ccccc1, CCOC(=O)CC[C@H](NC(=O)Cn1cnc2c(OCc3ccccc3)ncnc21)C(=O)OCC, COc1ccc(C(CNC(=O)COc2cc(C)ccc2Cl)N2CCCCC2)cc1 (configuration not stated), COc1ccc2o/c(=N\O)c(C(=O)Nc3ccc(C)cc3)cc2c1, COc1cc(S(=O)(=O)NCc2ccncc2)c(OC)cc1Br, CO[C@@H]1CN(C)C(=O)c2ccc(NC(=O)CC(F)(F)F)cc2OC[C@H](C)N(C(C)=O)C[C@@H]1C, O=C1Nc2ccccc2C(=O)N(C2CCCC2)C1C(=O)NC1CC1 (configuration not stated), O=C1Nc2ccccc2SC1c1ccccc1 (configuration not stated), C[C@@H]1CN([C@H](C)CO)C(=O)c2cc(N(C)C)ccc2O[C@@H](C)CCCCO[C@@H]1CN(C)C(=O)CCC(F)(F)F, OC(COc1ccc(Cl)cc1Cl)Cn1ccnc1 (configuration not stated), Cc1nccn1CC(O)COc1ccc(Cl)cc1Cl (configuration not stated), CCC(C(=O)Nc1c(C)cccc1C)n1c(-c2ccc(=O)[nH]c2)nc2ccccc21 (configuration not stated), O=C(NCc1ccc2c(c1)OCO2)C(=O)NCC1OCCCN1S(=O)(=O)c1ccccc1 (configuration not stated), Cc1ccc(C(=O)NCC(=O)Nc2ccc(S(=O)(=O)Nc3cc(C)nc(C)n3)cc2)cc1, O=C(C[C@H]1CC[C@@H]2[C@H](COC[C@H](O)CN2C(=O)Cc2ccccc2)O1)NC1CCCC1, Cc1ccc(S(=O)(=O)Nc2cccc(C(=O)NCCCn3ccnc3)c2)cc1F, CCOC(=O)N1CCC(NS(=O)(=O)c2ccc(C#N)cc2)CC1, CCOC(=O)N1CCC(NC(=O)c2cccc3c2C(=O)N(CCOC)C3)CC1, CC(C)OC(=O)c1ccc(NCc2cc(O)ccc2O)cc1, CCOC(=O)N1C=CC=C[C@@H]2[C@@H](N3C(=O)c4ccccc4C3=O)C(=O)N21, COc1ccc(C2CC(c3cccs3)=NN2C(=O)CCC(=O)O)cc1OC (configuration not stated), COc1ccc(NC(=O)Nc2cccc3c2O[C@H](CN(C)C(=O)Nc2ccc(OC)cc2)[C@@H](C)CN([C@@H](C)CO)C3=O)cc1, Cc1cccnc1, CC(=O)N1c2ccc(S(=O)(=O)NCCC(=O)N3CCCC(C)C3)cc2CC1C (configuration not stated), Cc1ccccc1NS(=O)(=O)c1ccc(S(=O)(=O)N2CCCC2)cc1, CCOc1ccc(C(=O)Nc2ccc(CN3CCOCC3)cc2)cc1Cl, Cc1ccc(NC(=O)C2CCCCC2)cc1C, Brc1ccc(OCc2nnc(SCC3CCCCC3)o2)cc1, N#CCSc1ccccc1NC(=O)CN1C(=O)C(=O)N(Cc2ccccc2)C1=O, COc1ccccc1N1CCN(S(=O)(=O)CCNC(=O)CCc2ccccc2)CC1, COCCNC(=O)CCC1CCN(Cc2ccc(-c3ccccc3)cc2)CC1, C[C@@H]1CN([C@H](C)CO)C(=O)Cc2cc(NC(=O)CCCCCC(=O)Nc3ccccc3N)ccc2O[C@@H]1CN(C)Cc1ccc(Cl)c(Cl)c1, CCc1nc2c(OCCc3cccc(OC)c3)cccn2c1N(C)C(=O)c1ccc(C)cc1, CN1[C@@H]2Cn3c(ccc(C4=CCCC4)c3=O)[C@H]1[C@@H](C(=O)N1CCCCC1)[C@@H]2CO, CCCN1[C@H](C(=O)OC)[C@@H](CO)[C@@H]2Cn3c(ccc(C4=CCCC4)c3=O)[C@@H]21, O=C(Nc1ccc2c(c1)OCCO2)c1cccc(C(=O)Nc2ccc3c(c2)OCCO3)c1, O=C(COC(=O)CNC(=O)c1ccc(Cl)cc1)Nc1ncc(C(F)(F)F)cc1Cl, Cc1ccccc1OCC(=O)OCC(=O)NCCNC(=O)COC(=O)COc1ccccc1C, CC1CC(C)CN(C(=O)COC(=O)c2nccnc2N)C1 (configuration not stated), O=C(COc1ccc(-c2nnco2)cc1)NCc1ccccc1Cl, Cc1ccccc1S(=O)(=O)N1[C@H](C#N)[C@H](c2ccccc2)[C@@H]1CO, CN1C(=O)c2cc(NC(=O)NC3CCCC3)ccc2OC[C@H]2O[C@@H](CC(=O)NCC3CC3)CC[C@@H]21, Cc1ccccc1-c1cnc(C(O)c2cccc(C)c2C)[nH]1 (configuration not stated), CC(C)c1ccc(S(=O)(=O)N2CCN(C(=O)n3ccnc3)CC2)cc1, CC(=O)Nc1cc(-c2ccc(C(=O)NC3CC3)cc2)cn2c(-c3cccc(C(F)(F)F)c3)cnc12, COc1ccc(C(CNC(=O)CCNC(=O)c2ccc(Br)cc2)N2CCOCC2)cc1 (configuration not stated), Cc1ccc(NC(=O)C2(c3cccs3)CCOCC2)cc1C, Cc1ccccc1-c1csc(C(C)(O)c2ccccc2)n1 (configuration not stated), O=C(c1ccncc1)N1CCCC(N2CCN(c3cccc(C(F)(F)F)c3)CC2)C1 (configuration not stated), O=C(c1cc(C2CC2)on1)N1CCCC(N2CCN(c3cccc(C(F)(F)F)c3)CC2)C1 (configuration not stated), CN(CC(=O)Nc1ccc(Cl)cc1)C(=O)CCc1nc2sc3c(c2c(=O)[nH]1)CCCC3, CC#CCN1C(=O)N[C@@H](c2ccccc2)C(C(=O)OC)=C1C, COC(=O)[C@@H]1[C@H](CCc2ccccc2)NC(=O)N(Cc2ccccc2)[C@@H]1C, O=S(=O)(NN=Cc1cccc(Cl)c1)c1ccccc1, Cc1ccc2c(COC(=O)CNC(=O)c3ccccc3)cc(=O)oc2c1, COc1cc(OC)cc(C(=O)NCCC(c2ccccc2)c2ccccc2)c1, C[C@@H]1CN([C@H](C)CO)C(=O)c2cc(NC(=O)c3ccccc3)ccc2O[C@@H](C)CCCCO[C@@H]1CN(C)S(=O)(=O)c1ccc(F)cc1, Cc1noc(C)c1NC(=O)Nc1ccc2c(c1)C(=O)N([C@@H](C)CO)C[C@@H](C)[C@@H](CN(C)C)OCCCC[C@@H](C)O2, Cc1noc(C)c1NC(=O)Nc1ccc2c(c1)C(=O)N([C@@H](C)CO)C[C@@H](C)[C@@H](CN(C)Cc1ccccc1)OCCCC[C@@H](C)O2, C[C@@H]1CCCCO[C@@H](CN(C)S(=O)(=O)c2ccc(F)cc2)[C@@H](C)CN([C@@H](C)CO)C(=O)c2cc(NC(=O)c3ccccc3)ccc2O1, Cc1cnc(CNC(=O)C2CCC(=O)N(Cc3ccc(Cl)cc3)C2)[nH]1 (configuration not stated), ClC(CCN1CCN(Cc2ccccc2)CC1)c1ccccc1 (configuration not stated), Cc1cccc(N(CC(=O)NC(C)(C)C)C(=O)CNC(=O)c2cccs2)c1C, CS(=O)(=O)N1CCc2cc(C(=O)N3CCN(c4ccccc4)CC3)ccc21, CC1CCN(C(=O)COC(=O)c2cc3ccccc3oc2=O)CC1, CCOC(=O)N1CCC(NCCNC(=O)c2ccc(F)c(F)c2)CC1, Cc1noc(C)c1NC(=O)N(C)C[C@@H]1Oc2c(NS(=O)(=O)c3ccccc3)cccc2C(=O)N([C@@H](C)CO)C[C@@H]1C, CCNC(=O)C1(C)CCN(Cc2noc(-c3c(C)noc3C)n2)C1 (configuration not stated), O=C(C[C@H]1C=C[C@H](NS(=O)(=O)c2ccccc2)[C@H](CO)O1)N1CCC(Cc2ccccc2)CC1, O=C(NC1CCCCC1)N[C@H]1C=C[C@@H](CC(=O)N2CCOCC2)O[C@@H]1CO, CCN(c1ccccc1)S(=O)(=O)c1ccc(OC)c(NC(=O)C2CCC2)c1, Cc1cccc(OCC(=O)NNC(=O)C2CCCCC2C(=O)O)c1 (configuration not stated), c1ccc(-c2ccc(OCCN3CCOCC3)cc2)cc1, CN1CCN(CCOc2ccc(-c3ccccc3)cc2)CC1, Cc1cc(=O)oc2cc(OCCSCCN3CCCC3)ccc12, O=C(NCc1cc(C(F)(F)F)cc(C(F)(F)F)c1)C1CC(c2cccc(F)c2)=NO1 (configuration not stated), O=C(C[C@@H]1CC[C@H]2[C@@H](COC[C@@H](O)CN2C(=O)c2ccncc2)O1)NCc1ccc(-c2ccccc2)cc1, CCCC[C@@H]1CNC(=O)C(=O)N1CCCCC1CCCCC1, CCC(=O)Nc1ccc2c(c1)C(=O)N(C)[C@@H]1CC[C@H](CC(=O)N[C@@H](C)c3ccccc3)O[C@@H]1CO2, O=C(NCCN1CCCC1)[C@H]1N[C@H]2c3ccc(-c4ccccc4)c(=O)n3C[C@H]2[C@@H]1CO, O=C(NCc1ccccc1F)[C@H]1N[C@H]2c3ccc(-c4ccccc4F)c(=O)n3C[C@H]2[C@@H]1CO, O=C(c1cc(-c2ccccc2)n[nH]1)N1CCN(S(=O)(=O)c2ccccc2)CC1, COCCn1nnnc1C(c1cc2cc(C)ccc2[nH]c1=O)N1CCN(C2CCCCC2)CC1 (configuration not stated), CCN(CC(=O)Nc1c(F)cccc1F)C(=O)c1cccc(S(=O)(=O)NCc2ccccc2)c1, CCN(CC(=O)Nc1cc(Cl)ccc1-n1cncn1)Cc1nc2ccccc2c(=O)[nH]1, C[C@@H]1CN([C@H](C)CO)C(=O)Cc2cc(NC(=O)Cn3cnnn3)ccc2O[C@@H]1CN(C)Cc1ccc(C(=O)Nc2ccccc2N)cc1, Cc1cnc(CN(C)C(=O)CC2C(=O)NCCN2Cc2cccc(F)c2F)[nH]1 (configuration not stated), CCCN1CCC(NC(=O)CC2C(=O)NCCN2Cc2cccc(OC)c2)CC1 (configuration not stated)
